The values below come from PubChem BioAssay (NCATS).

Records with an inconclusive call do not appear. Active and inactive are the calls of the source. Calls follow the shape of the dose curve; as a rule, active = well fitted curve in the direction sought with a large enough effect; inconclusive = small, poorly fitted or top-dose-only effect, or another doubt; inactive = no such curve, though single readings can be large; an effect the other way counts as inactive or inconclusive.

Assay [1] can be described thus: Primary qHTS for inhibitors of nuclear receptor binding SET domain protein 2 (NSD2) in an isogenic RCH-ACV NSD2 p.E1099K mutant (9B) (AID 1645876). Also: nearly all actives have a fitted effect of over 70% in size. Also: potency is read from the fitted curve at half-maximal effect. On the technique in general: Quantitative high-throughput screening tests each substance at several concentrations.
Assay [2] is described as follows: Primary qHTS for inhibitors of nuclear receptor binding SET domain protein 2 (NSD2) in an RCH-ACV wild type WT cells (2C) (AID 1645877). Also: nearly all actives have a fitted effect of over 70% in size. Also: potency is read from the fitted curve at half-maximal effect.
In assay [3] the target is Catechol O-methyltransferase (Homo sapiens) (UniProt P21964). Description: Confirmatory Screen for Target Class Profiling of Small Molecule Inhibitors of Methyltransferases (AID 1745852). Conditions: MTase-Glo luminescence, SAH detection, recombinant enzyme; measured here: COMT max response; stronger effect = lower value.
Sequence of Catechol O-methyltransferase (Homo sapiens) (P21964 whole entry, looked up): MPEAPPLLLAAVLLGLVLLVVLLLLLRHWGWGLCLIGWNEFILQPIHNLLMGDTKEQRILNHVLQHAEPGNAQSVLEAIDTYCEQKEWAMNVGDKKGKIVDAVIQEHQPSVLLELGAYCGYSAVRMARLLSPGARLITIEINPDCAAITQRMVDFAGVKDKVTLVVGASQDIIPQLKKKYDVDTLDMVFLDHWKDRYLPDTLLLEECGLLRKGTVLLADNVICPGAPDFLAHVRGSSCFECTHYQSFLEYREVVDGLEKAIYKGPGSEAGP

For `COc1cc(C(=O)OC[C@H]2O[C@@H](Oc3ccccc3/C=C/C(=O)O)[C@H](O)[C@@H](O)[C@@H]2O)cc(OC)c1OC`, the Potency entry in assay [1] and in assay [2] was “inactive” throughout. Moreover, the activity in assay [3] is -77.7%.

Turning to `CCN(CC)c1ccc2c(O)c(C=Nc3ccc(CC(=O)O)c(-c4c5c(nc6ccccc46)CCC(C(=O)NN)C5)c3)c(=O)oc2c1` (stereo not drawn), the Potency in assay [1] was 2.9 µM (active); in assay [2], 4.59 µM (active). The activity in assay [3] is -17%.

Regarding `CC1=C(CCC(C)O[C@@H]2O[C@H](CO)[C@@H](O)[C@H](O)[C@H]2O)C(C)(C)CCC1=O` (stereo partly drawn), the Potency entry in assay [1] and in assay [2] was “inactive” each time. Further, the activity in assay [3] is -64%.

`C=C(C)C(=O)OC1CC2(C)OC(=CC2=O)C(=C)CC2OC(=O)C(COC)C12` (stereo not drawn): the Potency in assay [1] was 4.01 µM (active); in assay [2] it was 1.79 µM (active). Also, the activity in assay [3] was -94%.

On to `CC(C)=CCC/C(C)=C/CO[C@@H]1O[C@H](CO)[C@@H](OC(=O)/C=C/c2ccc(O)cc2)[C@H](O[C@@H]2O[C@@H](C)[C@H](O)[C@@H](O)[C@H]2O)[C@H]1O`, for which the Potency entry in assay [1] and in assay [2] was “inactive” in each case.

`CC(C)CCC1(O)C(=O)C(C)(C)C(O[C@@H]2O[C@H](CO)[C@@H](O)[C@H](O)[C@H]2O)C(C)(C)C1O` (stereo partly drawn): the Potency entry in assay [1] and in assay [2] was “inactive” throughout. Also, in assay [3], the activity is -56.9%.

Consider `CC(C)=CCC(O)/C(C)=C/CO[C@@H]1O[C@H](CO)[C@@H](O)[C@H](O)[C@H]1O` (stereo partly drawn), for which the Potency result in assay [1] and in assay [2] was “inactive” in each case. For the same molecule, the activity in assay [3] is -52%.

Take `CCc1c(-c2ccccc2)c(-c2ccccc2)nn1-c1ccccc1-c1cccc(OCC(=O)O)c1`: the Potency entry in assay [1] and in assay [2] was “inactive” each time. The activity in assay [3] is -1.93%.
